Results published in PubChem BioAssay AID1159580 (chemical genetic matrix, 2015).
Hit rate of the full screen: of about 5,500 compounds, about 2,000 (36%) were called active. Inconclusive results (about 18%) are left out. No stated cut-off is given here; in the data, active means normalized growth mostly below about 0.91 (no sharp cut-off); inconclusive means no clear call, values can overlap the other calls; inactive means mostly above about 0.92. This is one part of the list.

Assay: chemical genetic growth profiling, strain panel (AID 1159580);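 further: tested at 20 µM; growth read once vehicle control cultures reached saturation at 30 °C; 1 = growth at the plate median or of vehicle wells; lower values mean less growth of the strain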
Conditions: growth OD

Measured: normalized growth

CC(=O)O[C@H]1CC[C@@]2(C)C(=CCC3C2CC[C@@]2(C)C3CC[C@@H]2C(C)CCCC(C)C)C1 (stereo partly drawn)
inactive: S. cerevisiae deletion strains, locus YJR066W, strain TOR1, active compounds read low 0.96 | S. cerevisiae deletion strains, locus YKL009W, strain mrt4, active compounds read low 1.05 | S. cerevisiae deletion strains, locus YKL068W, active compounds read low 1 | S. cerevisiae deletion strains, locus YKL085W, strain MDH1 (second series), active compounds read low 1.01 | S. cerevisiae deletion strains, locus YKL085W, strain MDH1, active compounds read low 1.01 | S. cerevisiae deletion strains, locus YKL160W, strain elf1, active compounds read low 0.997 | S. cerevisiae deletion strains, locus YKL190W, strain CNB1, active compounds read low 1.01 | S. cerevisiae deletion strains, locus YKR001C, strain vps1, active compounds read low 1.06 | S. cerevisiae deletion strains, locus YKR026C, strain gcn3, active compounds read low 0.991 | S. cerevisiae deletion strains, locus YKR091W, strain srl3, active compounds read low 0.998 | S. cerevisiae deletion strains, locus YLL001W, strain dnm1, active compounds read low 0.997 | S. cerevisiae deletion strains, locus YLL026W, active compounds read low 0.995 | S. cerevisiae deletion strains, locus YLL041C, strain sdh2, active compounds read low 0.995 | S. cerevisiae deletion strains, locus YLR027C, strain aat2, active compounds read low 0.979 | S. cerevisiae deletion strains, locus YLR039C, strain RIC1, active compounds read low 1.08 | S. cerevisiae deletion strains, locus YLR058C, strain SHM2, active compounds read low 1.01 | S. cerevisiae deletion strains, locus YLR102C, strain apc9, active compounds read low 1.01 | S. cerevisiae deletion strains, locus YLR113W, strain HOG1, active compounds read low 0.95 | S. cerevisiae deletion strains, locus YLR221C, strain rsa3, active compounds read low 0.979 | S. cerevisiae deletion strains, locus YLR258W, strain gsy2, active compounds read low 1.01 | S. cerevisiae deletion strains, locus YLR262C, strain YPT6 (second series), active compounds read low 1.01 | S. cerevisiae deletion strains, locus YLR262C, strain YPT6, active compounds read low 1.14 | S. cerevisiae deletion strains, locus YLR268W, strain sec22, active compounds read low 1.03 | S. cerevisiae deletion strains, locus YLR320W, strain mms22, active compounds read low 0.98 | S. cerevisiae deletion strains, locus YLR330W, strain CHS5, active compounds read low 1.02 | S. cerevisiae deletion strains, locus YLR342W, strain FKS1 (second series), active compounds read low 1.07 | S. cerevisiae deletion strains, locus YLR342W, strain FKS1, active compounds read low 0.994 | S. cerevisiae deletion strains, locus YLR357W, strain rsc2, active compounds read low 0.985 | S. cerevisiae deletion strains, locus YLR370C, strain arc18, active compounds read low 0.991 | S. cerevisiae deletion strains, locus YLR371W, strain rom2, active compounds read low 1.02 | S. cerevisiae deletion strains, locus YLR384C, strain iki3, active compounds read low 1.01 | S. cerevisiae deletion strains, locus YLR418C, strain cdc73, active compounds read low 1.04 | S. cerevisiae deletion strains, locus YML016C, strain PPZ1, active compounds read low 1.01 | S. cerevisiae deletion strains, locus YML032C, strain rad52, active compounds read low 1.02 | S. cerevisiae deletion strains, locus YML120C, strain ndi1, active compounds read low 1 | S. cerevisiae deletion strains, locus YML124C, strain tub3, active compounds read low 1.02 | S. cerevisiae deletion strains, locus YMR058W, strain fet3, active compounds read low 0.913 | S. cerevisiae deletion strains, locus YMR078C, strain ctf18, active compounds read low 1.02 | S. cerevisiae deletion strains, locus YMR125W, strain sto1, active compounds read low 0.995 | S. cerevisiae deletion strains, locus YMR129W, active compounds read low 0.997 | S. cerevisiae deletion strains, locus YMR205C, strain PFK2, active compounds read low 1 | S. cerevisiae deletion strains, locus YMR223W, strain ubp8, active compounds read low 1.03 | S. cerevisiae deletion strains, locus YMR231W, strain pep5, active compounds read low 0.965 | S. cerevisiae deletion strains, locus YMR307W, strain GAS1, active compounds read low 1.03 | S. cerevisiae deletion strains, locus YNL067W, strain RPL9B, active compounds read low 1.02 | S. cerevisiae deletion strains, locus YNL071W, strain lat1, active compounds read low 0.999 | S. cerevisiae deletion strains, locus YNL128W, strain TEP1, active compounds read low 1.02 | S. cerevisiae deletion strains, locus YNL153C, strain GIM3, active compounds read low 1.02 | S. cerevisiae deletion strains, locus YNL183C, strain NPR1, active compounds read low 0.906 | S. cerevisiae deletion strains, locus YNL209W, strain ssb2, active compounds read low 0.999 | S. cerevisiae deletion strains, locus YNL233W, strain BNI4, active compounds read low 1 | S. cerevisiae deletion strains, locus YNL248C, strain rpa49, active compounds read low 1 | S. cerevisiae deletion strains, locus YNL250W, strain rad50, active compounds read low 1.02 | S. cerevisiae deletion strains, locus YNL271C, strain bni1, active compounds read low 1.04 | S. cerevisiae deletion strains, locus YNL298W, strain CLA4, active compounds read low 1.02 | S. cerevisiae deletion strains, locus YNL307C, strain MCK1, active compounds read low 1.03 | S. cerevisiae deletion strains, locus YNL322C, strain KRE1 (second series), active compounds read low 0.989 | S. cerevisiae deletion strains, locus YNR049C, strain mso1, active compounds read low 0.988 | S. cerevisiae deletion strains, locus YNR052C, strain pop2, active compounds read low 1.02 | S. cerevisiae deletion strains, locus YOL012C, strain htz1 0.984 | S. cerevisiae deletion strains, locus YOL147C, strain pex11, active compounds read low 1.02 | S. cerevisiae deletion strains, locus YOR001W, strain rrp6, active compounds read low 0.974 | S. cerevisiae deletion strains, locus YOR061W, strain CKA2, active compounds read low 1.01 | S. cerevisiae deletion strains, locus YOR069W, strain VPS5, active compounds read low 1.01 | S. cerevisiae deletion strains, locus YOR070C, strain gyp1, active compounds read low 0.989 | S. cerevisiae deletion strains, locus YOR080W, strain dia2, active compounds read low 0.983 | S. cerevisiae deletion strains, locus YOR083W, strain WHI5, active compounds read low 1.01 | S. cerevisiae deletion strains, locus YOR106W, strain vam3, active compounds read low 1.04 | S. cerevisiae deletion strains, locus YOR136W, strain idh2, active compounds read low 1.03 | S. cerevisiae deletion strains, locus YOR144C, strain elg1, active compounds read low 1.02 | S. cerevisiae deletion strains, locus YOR184W, strain ser1, active compounds read low 1.02 | S. cerevisiae deletion strains, locus YOR231W, strain MKK1, active compounds read low 0.972 | S. cerevisiae deletion strains, locus YOR265W, strain rbl2, active compounds read low 0.995 | S. cerevisiae deletion strains, locus YOR270C, strain vph1, active compounds read low 1.04 | S. cerevisiae deletion strains, locus YOR290C, strain snf2, active compounds read low 1 | S. cerevisiae deletion strains, locus YOR316C, strain cot1, active compounds read low 1.02 | S. cerevisiae deletion strains, locus YPL051W, strain arl3, active compounds read low 0.982 | S. cerevisiae deletion strains, locus YPL078C, strain atp4, active compounds read low 1.01 | S. cerevisiae deletion strains, locus YPL106C, strain sse1, active compounds read low 0.975 | S. cerevisiae deletion strains, locus YPL240C, strain hsp82, active compounds read low 1 | S. cerevisiae deletion strains, locus YPL241C, strain CIN2, active compounds read low 1.01 | S. cerevisiae deletion strains, locus YPL256C, strain CLN2, active compounds read low 0.964 | S. cerevisiae deletion strains, locus YPR119W, strain clb2, active compounds read low 1.01 | S. cerevisiae deletion strains, locus YPR141C, strain kar3, active compounds read low 1.02 | S. cerevisiae deletion strains, locus YPR163C, strain tif3, active compounds read low 1.04 | S. cerevisiae deletion strains, locus YPR167C, strain met16, active compounds read low 1.03 | S. cerevisiae deletion strains, strain wtn01, active compounds read low 1.04 | S. cerevisiae strains, strain wild type, active compounds read low 1.01
